Data taken from the supplement of paper PMC11732987, “Enantioselective OTUD7B fragment discovery through chemoproteomics screening and high-throughput optimisation” (Communications Chemistry, 2025).

Columns and labels:
Experiment in all cases: log2 ratio of Biotin-Ahx-Ub-VS probe labelling (fragment/DMSO); higher = less target engagement (more negative = stronger competition), active = hit call of the paper (q ≤ 0.05, log2 ratio ≤ -1)
Settings in all cases: compound concentration: 200 uM; treatment time: 3 h
USP19 = biological target: T1, USP19 (UniProt O94966)
T1 sequence (whole entry): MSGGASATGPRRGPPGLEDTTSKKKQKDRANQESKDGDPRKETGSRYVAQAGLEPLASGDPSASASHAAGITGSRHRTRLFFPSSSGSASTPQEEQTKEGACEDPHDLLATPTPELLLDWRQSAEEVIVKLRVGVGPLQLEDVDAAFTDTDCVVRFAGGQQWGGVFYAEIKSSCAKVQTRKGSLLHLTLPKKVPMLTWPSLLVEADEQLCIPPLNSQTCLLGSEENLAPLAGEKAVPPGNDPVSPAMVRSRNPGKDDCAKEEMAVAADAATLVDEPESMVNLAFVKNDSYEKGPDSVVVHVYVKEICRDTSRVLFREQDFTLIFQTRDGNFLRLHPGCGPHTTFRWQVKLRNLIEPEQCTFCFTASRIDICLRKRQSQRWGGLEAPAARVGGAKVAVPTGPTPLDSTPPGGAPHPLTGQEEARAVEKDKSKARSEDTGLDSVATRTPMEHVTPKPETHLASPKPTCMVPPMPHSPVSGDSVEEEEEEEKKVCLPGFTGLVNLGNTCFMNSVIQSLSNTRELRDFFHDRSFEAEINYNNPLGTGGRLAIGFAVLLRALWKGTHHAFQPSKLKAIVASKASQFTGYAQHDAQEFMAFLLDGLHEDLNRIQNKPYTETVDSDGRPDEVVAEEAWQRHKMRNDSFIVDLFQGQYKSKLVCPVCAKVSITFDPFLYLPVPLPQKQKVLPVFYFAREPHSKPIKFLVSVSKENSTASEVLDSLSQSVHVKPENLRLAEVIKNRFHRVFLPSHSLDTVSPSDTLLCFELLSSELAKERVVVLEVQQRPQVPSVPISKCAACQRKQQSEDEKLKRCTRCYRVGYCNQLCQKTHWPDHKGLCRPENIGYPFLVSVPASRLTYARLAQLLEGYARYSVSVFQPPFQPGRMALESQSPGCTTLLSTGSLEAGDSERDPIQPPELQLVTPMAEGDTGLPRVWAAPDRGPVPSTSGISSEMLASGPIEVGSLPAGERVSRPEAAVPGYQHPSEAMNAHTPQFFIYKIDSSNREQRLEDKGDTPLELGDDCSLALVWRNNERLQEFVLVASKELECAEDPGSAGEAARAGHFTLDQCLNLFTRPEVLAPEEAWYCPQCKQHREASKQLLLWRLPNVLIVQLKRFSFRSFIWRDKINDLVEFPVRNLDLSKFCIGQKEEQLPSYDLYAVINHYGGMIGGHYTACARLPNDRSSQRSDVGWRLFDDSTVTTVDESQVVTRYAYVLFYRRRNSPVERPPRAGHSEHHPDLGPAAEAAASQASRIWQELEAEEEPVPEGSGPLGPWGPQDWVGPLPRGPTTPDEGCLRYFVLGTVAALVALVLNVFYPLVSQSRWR
Outline: (§1)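 The table lists average log2 ratios of fragment over vehicle, from an unpaired t-test on global-median-normalised Spectronaut label-free quantities. Proteins with ≥2 unique peptides were used. Samples were HEK293T lysate (495 µg) treated in triplicate with fragment at 200 µM or vehicle for 3 h, then with Biotin-Ahx-Ub-VS (0.5 µM final) for 1 h, with labelled DUBs NeutrAvidin-enriched and run by diaPASEF LC-MS/MS.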

USP22 = biological target: T2, USP22 (UniProt Q9UPT9)
T2 sequence (whole entry): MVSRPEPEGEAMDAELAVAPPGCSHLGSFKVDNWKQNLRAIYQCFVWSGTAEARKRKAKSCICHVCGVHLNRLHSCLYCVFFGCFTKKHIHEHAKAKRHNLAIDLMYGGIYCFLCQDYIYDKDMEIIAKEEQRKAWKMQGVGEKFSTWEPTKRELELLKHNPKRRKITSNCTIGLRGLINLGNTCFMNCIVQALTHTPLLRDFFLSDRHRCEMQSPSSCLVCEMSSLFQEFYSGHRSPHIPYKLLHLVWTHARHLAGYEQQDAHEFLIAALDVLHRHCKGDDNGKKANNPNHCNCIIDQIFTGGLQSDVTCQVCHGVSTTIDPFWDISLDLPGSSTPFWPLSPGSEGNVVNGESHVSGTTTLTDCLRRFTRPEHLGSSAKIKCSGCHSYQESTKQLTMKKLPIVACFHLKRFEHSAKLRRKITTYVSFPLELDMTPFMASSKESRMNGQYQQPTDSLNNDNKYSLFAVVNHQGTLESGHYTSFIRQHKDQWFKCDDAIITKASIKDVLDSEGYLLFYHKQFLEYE
Outline: as §1

USP24 = USP24 (UniProt Q9UPU5)
Sequence of USP24 (Q9UPU5 whole entry): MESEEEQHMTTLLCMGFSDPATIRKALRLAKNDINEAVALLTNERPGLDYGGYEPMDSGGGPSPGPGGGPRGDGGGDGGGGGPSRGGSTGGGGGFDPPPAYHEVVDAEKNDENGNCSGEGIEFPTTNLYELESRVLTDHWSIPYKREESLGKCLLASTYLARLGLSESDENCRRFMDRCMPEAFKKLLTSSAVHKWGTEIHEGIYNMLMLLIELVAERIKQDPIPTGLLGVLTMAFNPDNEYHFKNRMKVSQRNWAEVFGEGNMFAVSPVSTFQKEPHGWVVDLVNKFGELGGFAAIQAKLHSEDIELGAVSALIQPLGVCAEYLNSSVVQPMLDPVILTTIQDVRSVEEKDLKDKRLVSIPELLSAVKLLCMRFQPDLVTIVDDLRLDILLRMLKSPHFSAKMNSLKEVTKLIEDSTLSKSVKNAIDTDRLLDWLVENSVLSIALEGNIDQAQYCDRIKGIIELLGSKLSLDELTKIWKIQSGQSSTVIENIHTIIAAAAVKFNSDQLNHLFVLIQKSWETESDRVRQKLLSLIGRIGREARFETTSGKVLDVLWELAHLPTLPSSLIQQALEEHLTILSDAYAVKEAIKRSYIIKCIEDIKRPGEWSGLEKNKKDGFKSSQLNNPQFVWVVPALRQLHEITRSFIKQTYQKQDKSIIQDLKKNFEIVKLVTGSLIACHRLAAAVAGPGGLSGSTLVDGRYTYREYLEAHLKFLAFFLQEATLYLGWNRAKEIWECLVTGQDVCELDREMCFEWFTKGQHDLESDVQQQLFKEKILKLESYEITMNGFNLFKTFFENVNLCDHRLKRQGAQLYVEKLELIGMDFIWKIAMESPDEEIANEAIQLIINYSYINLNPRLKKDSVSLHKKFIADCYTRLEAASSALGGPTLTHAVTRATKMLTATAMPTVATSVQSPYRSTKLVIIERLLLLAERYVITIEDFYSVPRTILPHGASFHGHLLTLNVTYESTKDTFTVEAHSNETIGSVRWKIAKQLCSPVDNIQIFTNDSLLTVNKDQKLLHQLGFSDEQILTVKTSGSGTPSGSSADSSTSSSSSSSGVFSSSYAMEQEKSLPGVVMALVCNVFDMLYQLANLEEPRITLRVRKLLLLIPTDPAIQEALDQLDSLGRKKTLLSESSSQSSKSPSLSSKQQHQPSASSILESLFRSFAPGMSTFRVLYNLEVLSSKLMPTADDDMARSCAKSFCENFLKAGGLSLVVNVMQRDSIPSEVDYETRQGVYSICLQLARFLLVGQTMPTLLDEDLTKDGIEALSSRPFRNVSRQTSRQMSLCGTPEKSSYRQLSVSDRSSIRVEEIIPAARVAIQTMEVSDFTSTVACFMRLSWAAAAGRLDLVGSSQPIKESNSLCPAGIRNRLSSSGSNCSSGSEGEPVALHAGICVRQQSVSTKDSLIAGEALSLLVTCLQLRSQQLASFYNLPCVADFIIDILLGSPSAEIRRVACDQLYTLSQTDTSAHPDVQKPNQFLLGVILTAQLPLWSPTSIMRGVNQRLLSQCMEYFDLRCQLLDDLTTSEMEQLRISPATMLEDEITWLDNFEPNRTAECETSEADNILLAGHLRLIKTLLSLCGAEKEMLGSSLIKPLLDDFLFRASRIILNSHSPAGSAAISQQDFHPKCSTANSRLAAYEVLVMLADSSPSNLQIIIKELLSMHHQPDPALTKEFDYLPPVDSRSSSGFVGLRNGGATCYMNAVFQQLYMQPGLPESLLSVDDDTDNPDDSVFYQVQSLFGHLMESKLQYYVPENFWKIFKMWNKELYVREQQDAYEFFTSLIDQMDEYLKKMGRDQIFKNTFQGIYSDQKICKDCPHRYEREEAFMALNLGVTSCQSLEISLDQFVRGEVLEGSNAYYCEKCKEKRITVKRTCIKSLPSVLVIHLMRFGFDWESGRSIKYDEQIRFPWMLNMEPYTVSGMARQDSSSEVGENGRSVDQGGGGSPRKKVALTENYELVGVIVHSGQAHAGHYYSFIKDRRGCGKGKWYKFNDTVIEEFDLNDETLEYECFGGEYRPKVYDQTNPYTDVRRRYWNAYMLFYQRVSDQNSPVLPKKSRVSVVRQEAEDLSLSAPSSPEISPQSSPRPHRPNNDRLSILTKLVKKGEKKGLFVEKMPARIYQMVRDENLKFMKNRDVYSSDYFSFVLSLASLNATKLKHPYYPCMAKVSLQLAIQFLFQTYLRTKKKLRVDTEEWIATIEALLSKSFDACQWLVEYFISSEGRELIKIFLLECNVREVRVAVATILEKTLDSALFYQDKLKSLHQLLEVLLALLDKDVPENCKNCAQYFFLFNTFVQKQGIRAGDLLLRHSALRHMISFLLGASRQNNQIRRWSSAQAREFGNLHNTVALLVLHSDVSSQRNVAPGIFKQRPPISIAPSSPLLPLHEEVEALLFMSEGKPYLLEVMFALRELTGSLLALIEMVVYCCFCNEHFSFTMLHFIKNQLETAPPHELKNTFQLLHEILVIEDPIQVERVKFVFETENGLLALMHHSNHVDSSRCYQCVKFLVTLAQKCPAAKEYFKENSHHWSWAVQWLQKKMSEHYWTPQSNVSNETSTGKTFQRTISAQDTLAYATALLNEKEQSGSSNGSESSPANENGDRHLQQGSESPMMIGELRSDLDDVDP
Outline: as §1

USP25 = biological target: T3, USP25 (UniProt Q9UHP3)
T3 sequence (whole entry): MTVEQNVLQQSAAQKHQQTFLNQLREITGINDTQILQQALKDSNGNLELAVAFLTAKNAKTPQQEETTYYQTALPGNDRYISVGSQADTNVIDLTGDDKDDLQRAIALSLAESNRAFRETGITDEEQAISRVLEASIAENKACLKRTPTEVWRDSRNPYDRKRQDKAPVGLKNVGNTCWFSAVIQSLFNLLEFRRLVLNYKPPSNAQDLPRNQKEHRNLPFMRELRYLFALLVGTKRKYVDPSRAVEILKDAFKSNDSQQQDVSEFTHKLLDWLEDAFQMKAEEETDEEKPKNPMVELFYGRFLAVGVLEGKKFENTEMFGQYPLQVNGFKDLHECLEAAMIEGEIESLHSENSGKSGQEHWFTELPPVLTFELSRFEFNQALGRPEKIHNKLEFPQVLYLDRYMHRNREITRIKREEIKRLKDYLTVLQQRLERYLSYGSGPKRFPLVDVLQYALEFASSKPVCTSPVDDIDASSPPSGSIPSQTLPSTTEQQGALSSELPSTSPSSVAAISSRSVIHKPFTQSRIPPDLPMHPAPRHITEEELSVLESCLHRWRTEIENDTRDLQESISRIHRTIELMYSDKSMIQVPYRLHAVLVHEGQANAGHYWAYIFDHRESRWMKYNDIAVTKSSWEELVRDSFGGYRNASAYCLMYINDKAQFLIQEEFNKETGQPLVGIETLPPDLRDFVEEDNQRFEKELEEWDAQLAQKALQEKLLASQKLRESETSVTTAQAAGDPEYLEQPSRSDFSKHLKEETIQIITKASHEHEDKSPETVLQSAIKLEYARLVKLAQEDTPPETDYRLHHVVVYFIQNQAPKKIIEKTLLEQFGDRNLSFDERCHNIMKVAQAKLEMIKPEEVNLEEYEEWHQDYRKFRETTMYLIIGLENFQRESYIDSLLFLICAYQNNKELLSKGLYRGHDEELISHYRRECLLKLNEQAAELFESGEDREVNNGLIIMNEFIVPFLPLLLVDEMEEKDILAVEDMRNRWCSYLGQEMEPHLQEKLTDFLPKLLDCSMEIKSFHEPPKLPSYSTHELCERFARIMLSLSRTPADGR
Outline: as §1

USP28 = biological target: T4, USP28 (UniProt Q96RU2)
T4 sequence (whole entry): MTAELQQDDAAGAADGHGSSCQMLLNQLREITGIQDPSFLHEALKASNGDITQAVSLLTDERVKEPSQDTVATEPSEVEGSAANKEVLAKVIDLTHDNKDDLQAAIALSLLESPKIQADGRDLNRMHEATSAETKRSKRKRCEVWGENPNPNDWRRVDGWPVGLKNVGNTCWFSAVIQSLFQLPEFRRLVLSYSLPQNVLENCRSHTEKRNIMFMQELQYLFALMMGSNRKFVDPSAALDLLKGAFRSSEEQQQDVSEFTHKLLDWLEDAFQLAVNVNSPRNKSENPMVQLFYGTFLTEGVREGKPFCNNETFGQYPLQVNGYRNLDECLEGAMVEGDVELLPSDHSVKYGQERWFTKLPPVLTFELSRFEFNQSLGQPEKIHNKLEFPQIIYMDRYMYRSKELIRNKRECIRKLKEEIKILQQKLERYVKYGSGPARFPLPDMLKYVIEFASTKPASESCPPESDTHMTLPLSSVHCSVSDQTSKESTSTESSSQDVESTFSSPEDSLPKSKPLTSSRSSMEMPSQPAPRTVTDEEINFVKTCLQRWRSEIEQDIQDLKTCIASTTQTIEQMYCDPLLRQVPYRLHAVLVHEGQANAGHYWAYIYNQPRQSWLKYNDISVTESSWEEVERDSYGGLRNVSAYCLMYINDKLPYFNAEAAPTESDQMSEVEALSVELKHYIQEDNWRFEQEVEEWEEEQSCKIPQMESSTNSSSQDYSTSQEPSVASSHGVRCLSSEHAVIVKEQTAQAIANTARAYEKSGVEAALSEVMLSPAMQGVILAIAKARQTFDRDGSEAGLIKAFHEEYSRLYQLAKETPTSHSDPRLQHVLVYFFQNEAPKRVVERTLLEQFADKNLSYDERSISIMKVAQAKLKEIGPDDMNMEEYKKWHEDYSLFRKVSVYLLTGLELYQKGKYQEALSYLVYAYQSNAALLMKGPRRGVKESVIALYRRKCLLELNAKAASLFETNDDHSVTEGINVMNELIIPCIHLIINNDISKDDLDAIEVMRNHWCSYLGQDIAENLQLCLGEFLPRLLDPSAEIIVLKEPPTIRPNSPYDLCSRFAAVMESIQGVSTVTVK
Outline: as §1

Measured: log2 ratio of Biotin-Ahx-Ub-VS probe labelling

CN(CCC(O)c1ccc(Br)cc1)C(=O)CCl (stereo not given)
inactive: USP19 -0.439 | USP22 -0.43 | USP24 -0.901 | USP25 -0.071 | USP28 -0.457
